104 compounds from PubChem BioAssay AID588342 (National Center for Advancing Translational Sciences (NCATS), 2011) can be followed below.

The whole screen tested about 360,000 compounds, of which about 25,000 (6.9%) were called active. About 9% were inconclusive and are not listed. Calls come from the whole dose curve; as a rule, active = well fitted inhibition curve with a large enough effect; inconclusive = small, poorly fitted or top-dose-only effect; inactive = flat fitted curve, though single readings scatter. The list comes from a sample in which actives are over-represented; it also holds similar structures and randomly drawn compounds. Where a call stands in place of a potency, no number is given.
Potency is the fitted concentration of half-maximal effect.

Luciferin 4-monooxygenase (Photinus pyralis), sequence (P08659 whole entry, looked up): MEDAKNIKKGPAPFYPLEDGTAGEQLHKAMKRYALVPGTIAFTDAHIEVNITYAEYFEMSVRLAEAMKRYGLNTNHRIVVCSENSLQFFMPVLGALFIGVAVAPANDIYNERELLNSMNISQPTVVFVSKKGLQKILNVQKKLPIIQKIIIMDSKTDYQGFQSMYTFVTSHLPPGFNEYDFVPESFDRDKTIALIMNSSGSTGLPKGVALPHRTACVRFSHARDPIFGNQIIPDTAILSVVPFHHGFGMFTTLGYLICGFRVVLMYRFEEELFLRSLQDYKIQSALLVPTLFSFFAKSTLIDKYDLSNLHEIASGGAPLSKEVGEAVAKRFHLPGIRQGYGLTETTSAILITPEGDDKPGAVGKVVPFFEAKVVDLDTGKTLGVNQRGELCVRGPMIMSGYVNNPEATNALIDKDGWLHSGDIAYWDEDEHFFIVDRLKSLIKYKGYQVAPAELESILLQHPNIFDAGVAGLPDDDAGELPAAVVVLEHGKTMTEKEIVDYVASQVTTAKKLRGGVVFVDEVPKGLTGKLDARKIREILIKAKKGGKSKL

For the test, the target named is Luciferin 4-monooxygenase (Photinus pyralis) (UniProt P08659). Description: qHTS profiling assay for firefly luciferase inhibitor/activator using purifed enzyme and Km concentrations of substrates (counterscreen for miR-21 project). Note: nearly all actives have a fitted effect of over 55% in size. The note with it: purified FLuc, luminescence inhibition; series mostly up to 57.5 µM. The method, boiled down:
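Purified P. pyralis luciferase, 10 nM final, with Km-level 10 uM D-luciferin and 10 uM ATP in 50 mM Tris acetate pH 7.5, 10 mM Mg acetate, 0.01% Tween-20, 0.05% BSA; 6-point qHTS titration about 60 µM downward; luminescence read.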
(In general: qHTS replaces the single test concentration by a dilution series.)
Consider `C[C@@H]1NC(=O)[C@@]2(C)[C@@H](c3ccccc3)[C@H]3COc4ccccc4[C@@H]3N2C1=O`, for which the Potency entry was “inactive”.
In the case of `Cc1cc(F)ccc1NS(=O)(=O)c1ccc(-n2cccn2)cc1`, the Potency entry was “inactive”.
With `N#Cc1c(N2CCCCC2)nc(N)c2c(N)nc(SCC(=O)O)cc12`, the Potency is 8.49 µM (active).
On to `Cc1cccc(C(=O)N2c3nc(-c4ccco4)nn3C3(CCCCC3)[C@@H]3CCCC[C@@H]32)c1`, for which the Potency entry is “inactive”.
Regarding `CC1(C(=O)N/N=C/c2cc3c(cc2Br)OCO3)CC1(Br)Br` (centres undefined), the Potency result is “inactive”.
For `Cc1ccc(-c2csc(-c3cc(C)on3)n2)cc1` the value was 8.49 µM (active); for `O=C(CSc1nc2ccccc2[nH]1)c1cccs1`, 6.75 µM (active).
Under `Cc1ccc(-n2ncc3c(Nc4cccc(C(=O)O)c4)ncnc32)cc1` stands 0.953 µM (active); under `C=CCn1c(SCc2c(C)noc2C)nc2sc3c(c2c1=O)CCC(C)C3` (centres undefined), “inactive”; under `Fc1ccc(-c2nn(-c3ccccc3Cl)c3c2cnc2ccccc23)cc1`, “inactive”.
With `CN(C)c1ccnc(Nc2ccc(F)cc2)c1C#N`, the Potency result was “inactive”.
`CC(C)(C)NC(=O)CSc1nc(-c2ccc(F)cc2)cc(C(F)(F)F)n1`: the Potency result was “inactive”.
Turning to `CCOC(=O)c1sc(NC(=O)/C=C/c2ccc(C(C)C)cc2)c(C(=O)OCC)c1C`, the Potency result was “inactive”.
Under `CCOc1ccccc1CNC(=O)c1ccc(-n2c(C)cc3c2CCC(C)C3)cc1` (centres undefined) stands “inactive”; under `Cc1ccccc1-c1nc2cc(NC(=O)c3cccc(OCCC(C)C)c3)ccc2o1`, “inactive”; under `CC(=O)c1sc(N/N=C/c2ccc(C(C)C)cc2)nc1C`, 6.01 µM (active).
For `O=C(NNC(=O)c1cc2c(s1)CCCC2)c1ccccc1`, the Potency was 26.9 µM (active).
Consider `COc1ccccc1N1CC(C(=O)NCCN2C(=O)S/C(=C\c3cccnc3)C2=O)CC1=O` (centres undefined), for which the Potency entry was “inactive”.
As to `COc1ccc(C(=O)OCC(=O)NC(=O)CCSc2ccccc2)cc1`, the Potency result is “inactive”.
In the case of `CCN(C(=O)CSc1ncn[nH]1)c1cccc2ccccc12`, the Potency result is “inactive”.
Consider `CCOc1ccc(C(=O)Nc2ccc(S(=O)(=O)Nc3cc(C)on3)cc2)cc1`, for which the Potency was 16.9 µM (active).
Under `COc1ccc(Cl)cc1NC(=O)CN(C)C(=O)CNC(=O)C12CC3CC(CC(C3)C1)C2` stands “inactive”; under `Cc1ccc2nc3c(cc(C(=O)NC4CCCCC4)c(=N)n3C(C)C)c(=O)n2c1`, “inactive”.
With `CCOc1cc(/C=N/NC(=O)c2cc(-c3ccccc3)nc3ccccc23)ccc1O`, the Potency was 16.9 µM (active).
As for `NC(=O)COc1ccc(NC(=O)c2ccccc2-c2ccccc2)cc1`, the Potency entry is “inactive”.
`COc1cccc(C(=O)N/N=C(\C)c2cccc(NC(=O)c3ccc(F)cc3)c2)c1OC`: the Potency was 13.5 µM (active).
For `O=C(c1ccc2c(c1)N(Cc1ccccc1F)C(=O)c1ccccc1S2(=O)=O)N1CCOCC1` the value was “inactive”; for `Cc1cc(S(=O)(=O)N2CCOCC2)ccc1OCC(=O)N1CCOCC1`, “inactive”; for `Cc1ccc(-c2nn(-c3ccccc3)cc2C(=O)NCCCN2CCCC2=O)cc1`, 21.3 µM (active).
Under `CCCC(NS(=O)(=O)c1ccc(OC)cc1)C(=O)O` (centres undefined) stands “inactive”.
On to `Cc1cc(C)cc(N(CC(=O)NC2CCCC2)C(=O)CCC(=O)Nc2cc(C)on2)c1`, for which the Potency result was “inactive”.
For `N/C(=N\OC(=O)N1c2ccccc2Sc2ccccc21)c1ccc(Br)cc1`, the Potency result was “inactive”.
Under `COC1=C/C(=C/c2c(N)n3nc(CC(=O)N4CCOCC4)sc3nc2=O)C=CC1=O` stands “inactive”; under `Cc1ccc(N2CCN(C(=O)CCc3c(C)nc4c(c3C)c(=O)n(C)c(=O)n4C)CC2)c(C)c1`, “inactive”.
Under `CC(=O)C1=C(C)NC(=O)NC1c1cc(Br)ccc1OCC#N` (centres undefined) stands “inactive”.
Turning to `O=C(Cn1cc(C(=O)c2cccs2)c2ccccc21)NCc1cccs1`, the Potency was 19 µM (active).
Under `CCC1SC(CC)C(=O)N(CC(=O)NC2CCCCC2)C1=O` (centres undefined) stands “inactive”; under `CCOc1ccc(CNC(=O)c2cc(-c3ccc(Cl)s3)nc3ccccc23)cc1`, “inactive”; under `CC(=O)Nc1cccc(C(=O)OCC(=O)NCc2cc(C)c(O)c(C)c2)c1`, 15.1 µM (active).
With `COC(=O)c1cc(NC(=O)CCc2c(C)nc3c4c(C)cc(C)nc4nn3c2C)cc(C(=O)OC)c1`, the Potency entry is “inactive”.
On to `Cc1ccccc1-c1nc2scc(CCNC(=O)C(=O)Nc3ccc(F)cc3F)n2n1`, for which the Potency result was “inactive”.
Under `CCN(C(=O)COC(=O)c1sccc1C)c1c(N)n(Cc2ccccc2)c(=O)[nH]c1=O` stands “inactive”; under `COc1ccc(CCC(=O)OCC(=O)Nc2ccc(C)c(S(=O)(=O)N(C)C)c2)cc1`, “inactive”; under `COc1cc(C(=O)NC(=S)NCc2ccco2)cc(OC)c1OC`, “inactive”.
On to `C#C[C@]1(O)CC[C@H]2[C@@H]3CCC4=CC(=O)CC[C@@H]4[C@H]3CC[C@@]21CC`, for which the Potency entry is “inactive”.
On to `Cc1nn(C(=O)c2c(F)cccc2F)c(C)c1S(=O)(=O)N1CCOCC1`, for which the Potency result was “inactive”.
With `CC(=O)Nc1ccc(/C=C/C(=O)c2ccccc2)cc1`, the Potency is 1.35 µM (active).
Turning to `O=c1ccc2c(-c3ccccc3S(=O)(=O)O)c3ccc(O)c(O)c3oc-2c1O`, the Potency was 13.5 µM (active).
Turning to `Cc1cc(C)c2oc(-c3cccc(NC(=O)c4cccc(F)c4)c3C)nc2c1`, the Potency was 0.849 µM (active).
With `CC(Oc1ccccc1[N+](=O)[O-])C(=O)N/N=C/c1ccoc1` (centres undefined), the Potency result is “inactive”.
Regarding `C/C(=N\NC(=O)CCn1nc(C)cc1C)C(C)(C)C`, the Potency entry was “inactive”.
As to `Cc1cccc(Nc2nc(-c3ccccc3)cs2)n1`, the Potency is 3.79 µM (active).
As to `COc1ccccc1C(=O)NCCC(=O)NC1=NCCS1`, the Potency entry is “inactive”.
For `O=C(CCc1ccccc1)Nc1nn[nH]n1`, the Potency result is “inactive”.
For `COC(C(=O)Nc1ccc(C(C)=O)cc1)c1ccccc1` (centres undefined) the value was “inactive”.
Consider `COc1ccc(/C=N/N(C)C2=NS(=O)(=O)c3ccccc32)cc1OC`, for which the Potency entry was “inactive”.
As for `CN(C)c1ccc(NC(=O)c2ccncc2)c2ccccc12`, the Potency result is “inactive”.
With `CSCC[C@H](NC(=O)OC(C)(C)C)C(=O)N/N=C/c1cc2ccc(C)cc2nc1Cl`, the Potency result was “inactive”.
With `COc1ccc(C(=O)CSc2c(C(C)C)cnc3c2c(=O)n(C)c(=O)n3C)cc1`, the Potency entry was “inactive”.
In the case of `Cc1ccccc1OCCC(=O)OCC(=O)NCCc1ccc(S(N)(=O)=O)cc1`, the Potency entry was “inactive”.
Take `CN1CCN(/N=C2/C(=O)Nc3ccc([N+](=O)[O-])cc32)CC1`: the Potency entry is “inactive”.
Take `COCCCNC(=S)N(CCN(C)C)Cc1cc2cc3c(cc2[nH]c1=O)OCCO3`: the Potency result was “inactive”.
Take `CCc1c(C)sc(NC(=O)c2ccc(Br)o2)c1C(=O)OC`: the Potency entry is “inactive”.
In the case of `CN(CC(=O)NC(=O)Nc1ccccc1F)Cc1ccccc1`, the Potency result is “inactive”.
As for `Cc1nc(N2CCOCC2)c2c(C(=O)NCc3cccc(Cl)c3)c(C)oc2n1`, the Potency entry was “inactive”.
As to `CSc1ncc(C(=O)NCc2ccccc2Cl)c(C(F)(F)F)n1`, the Potency result was “inactive”.
As for `O=C1OC(C(=O)Nc2cccc(Br)c2)Cc2ccccc21` (centres undefined), the Potency entry is “inactive”.
Under `COc1cccc(NC(=O)c2ccc(Cn3cc([N+](=O)[O-])cn3)o2)c1` stands “inactive”.
For `CCN(CC)c1ccc(NC(=O)CN2C(=O)c3cccnc3Oc3ccc(Cl)cc32)c(C)c1` the value was “inactive”.
In the case of `O=C(O)c1ccc2c(c1)N(Cc1ccc(F)cc1)C(=O)c1ccccc1S2=O` (centres undefined), the Potency entry was “inactive”.
Take `CCCn1c2ccccc2c2cnn(CC(=O)N3CCCC(C(=O)OCC)C3)c(=O)c21` (centres undefined): the Potency entry was “inactive”.
For `Cc1ccc(Nc2nnc(-c3ccc(C)c(S(=O)(=O)N4CCCCC4)c3)c3ccccc23)cc1`, the Potency result was “inactive”.
For the compound `Cc1cccc(C(=O)NNC(=O)CSc2nnc(C(C)C)n2C)c1`, the Potency entry is “inactive”.
With `Cc1cc(C(=O)OCC(=O)N2c3ccccc3NC(=O)C2(C)C)c(C)n1-c1ccccc1`, the Potency result is “inactive”.
Take `Nc1nc(-c2sc3nc4c(cc3c2N)CCCC4)nc(N2CCOCC2)n1`: the Potency was 0.675 µM (active).
Under `COc1ccc(-n2c(=O)c3ccccc3n(Cc3ccccc3Cl)c2=O)cc1` stands “inactive”; under `CCCc1cc(=O)oc2cc(OCC(=O)Nc3ccc(CN4CCOCC4)cc3)c(Cl)cc12`, “inactive”.
For `COc1ccc(Oc2coc3cc(OC(=O)c4cncc(Br)c4)ccc3c2=O)cc1` the value was “inactive”; for `Cc1ccc(C(=O)COC(=O)CCN2C(=O)C3C4CCC(C4)C3C2=O)cc1C` (centres undefined), 10.7 µM (active); for `COc1ccc(-c2onc(C)c2-c2ccc3c(c2)OCCO3)c(O)c1`, “inactive”.
Consider `O=C(N/N=C/c1cccc(O)c1)c1cc2c(ccc3ccccc32)o1`, for which the Potency was 10.7 µM (active).
With `O=C(Nc1ccncc1)c1ccccc1[N+](=O)[O-]`, the Potency entry was “inactive”.
As for `COCCN(C(=O)CCC(=O)Nc1nccs1)C(C(=O)NCCC(C)C)c1ccc(F)cc1` (centres undefined), the Potency result was “inactive”.
As for `CN(CC(=O)Nc1c(Cl)cccc1Cl)C(=O)CC1OC(=O)c2ccccc21` (centres undefined), the Potency entry is “inactive”.
Turning to `CC(CO)NCC12CC3CC(CC(C3)C1)C2` (centres undefined), the Potency result was “inactive”.
For `CCc1ccc(S(=O)(=O)c2nnn3c2nc(NCc2ccccc2OC)c2cc(Cl)ccc23)cc1` the value was “inactive”; for `NS(=O)(=O)c1ccc(CCNS(=O)(=O)c2cccc3cccnc23)cc1`, “inactive”; for `Cc1ccc(-n2ncc3c(N4CCC(C(N)=O)CC4)ncnc32)cc1`, 12 µM (active).
In the case of `Cn1c(CNC(=O)c2ccccc2F)nnc1SCc1ccc(F)cc1`, the Potency entry is “inactive”.
For `Cc1ccc(S(=O)(=O)N(C)CC(=O)OCC(=O)Nc2ccccc2)cc1`, the Potency entry is “inactive”.
Under `CCC(NC(=O)c1ccccc1NC(=O)c1ccccc1)C(=O)NNC(=O)CSc1nc2ccccc2o1` (centres undefined) stands “inactive”; under `CNS(=O)(=O)c1ccc(NC(=O)Nc2ccc3c(c2)OCO3)cc1`, 6.01 µM (active).
Regarding `Cc1ccc(NC(=O)Cn2nnc3sc4c(c3c2=O)CCC(C)C4)cc1` (centres undefined), the Potency result is “inactive”.
On to `Cc1onc(-c2ccccc2Cl)c1C(=O)NCCn1ccc2ccccc21`, for which the Potency entry was “inactive”.
Take `COc1ccc(NC(=O)CCC(=O)Nc2cc(OC)c(NC(=O)c3ccco3)cc2OC)c(OC)c1`: the Potency result was “inactive”.
For `Cc1ccc(NC(=O)C2CCCN2S(=O)(=O)c2cccc3cccnc23)c(C)c1` (centres undefined), the Potency result was “inactive”.
For `CCC(=O)c1cc(F)ccc1OCC(=O)Nc1ccc2c(c1)OCCO2` the value was “inactive”.
Consider `COc1ccc(CCNCc2c(C(=O)O)c(C)n(Cc3cccc(C)c3)c2C)cc1OC`, for which the Potency result is “inactive”.
Under `CCN(c1ccc(Cl)cc1)S(=O)(=O)c1nnc(NC(=O)c2ccco2)s1` stands “inactive”; under `O=C(OCCN1C(=O)c2ccccc2C1=O)Oc1ccccc1`, “inactive”; under `O=C(N/N=C/c1ccc(OC(=O)c2ccccc2Cl)cc1)c1ccc(O)cc1`, “inactive”.
On to `CCC(=O)N1CCc2cc(S(=O)(=O)NC(C(=O)NCCc3ccc(C)cc3)C(C)C)ccc21` (centres undefined), for which the Potency result was “inactive”.
Regarding `CN1C(=O)/C(=C/c2ccc(C(=O)NC3CCCC3)cc2)Oc2ccccc21`, the Potency entry is “inactive”.
Take `Cc1cnc(NC(=O)C2CCCC2)s1`: the Potency result is “inactive”.
